The record followed here is PubChem BioAssay.

The structures appear in SMILES notation. Active and inactive are the calls of the source. Unless noted, how the calls were made is not given here.

A short description of assay [1]: compounds binding Alexa647 anti-His antibody – biochemical, small-molecule microarray, 635 nm fluorescence, artefact control for SMM control protein annotation, primary screen (AID 1128).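 Further: score merges feature fluorescence with signal-to-noise for each printed compound spot.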 As to conditions: higher = more signal.
The subject of assay [2] is Human papillomavirus type 1a E7 protein (residues 1-88). Put plainly: HPV1a E7 small-molecule binders, primary screen, biochemical, small-molecule microarray, residues 1-88, 635 nm (AID 1129). The following applies: small-molecule microarray binding, fluorescence 635 nm; higher = more signal.
For assay [3], the target named is Focal adhesion kinase 1 (Homo sapiens) (UniProt Q05397). Put plainly: PTK2 protein binding on printed compound slides – biochemical, small-molecule microarray, 635/667 nm fluorescence, BSA, DTT, primary screen (AID 1130).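 Further: composite of spot emission at 667 nm and signal to noise over triplicate slides.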 As to conditions: 635 nm fluorescence, higher = more signal.
Assay [4] has as its system Fibrinogen (Alexa647-labelled). The assay can be described thus: Alexa647-fibrinogen binding to printed small molecules – biochemical, small-molecule microarray, 635/667 nm fluorescence, artefact control for SMM control-protein annotation, profiling panel (AID 1131).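 Further: z-score merges 667 nm fluorescence with per-spot signal-to-noise over triplicate slides.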 The following applies: fibrinogen-A647 binding fluorescence, higher = more signal.
For assay [5], the target named is Follistatin (Homo sapiens) (UniProt P19883). The assay can be described thus: FST protein binding to printed compounds – biochemical, small-molecule microarray, 635/667 nm fluorescence, primary screen (AID 1132). As to conditions: 635 nm fluorescence, higher = more signal.
In assay [6] the target is Fibroblast growth factor 2 (Homo sapiens) (UniProt P09038). The assay can be described thus: basic fibroblast growth factor binding to printed compounds – biochemical, small-molecule microarray, 635/667 nm fluorescence, primary screen (AID 1133). As to conditions: FGF2, fluorescence 635/667, higher = more signal.
Assay [7] can be described thus: JC-1 mitochondrial potential readout, lung cancer cells – cell-based, A549, JC-1 fluorescence, basal, 24 h, 100 nL, profiling panel (AID 1138).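 Further: A549 lung adenocarcinoma cells under basal conditions with no added stimulus; test concentration not given here.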 As to conditions: higher = more signal.
The subject of the next assay is Lefty1. Put plainly: Lefty1 protein binding to printed compounds – biochemical, small-molecule microarray, 635/667 nm fluorescence, primary screen (AID 1139). The following applies: fluorescence 635/667, higher = more signal.
The test system of assay [8] is wheat germ agglutinin (Triticum aestivum), Alexa647-labelled. The assay can be described thus: Alexa647-WGA lectin binding to printed small molecules – biochemical, small-molecule microarray, 635/667 nm fluorescence, artefact control for SMM control-protein annotation, profiling panel (AID 1140).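 Further: score merges 667 nm feature emission with signal to noise over triplicate slides.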 As to conditions: WGA-A647 binding, 635 nm fluorescence, higher = more signal.

The target of assay [9] is Luciferin 4-monooxygenase (Photinus pyralis) (UniProt P08659). The assay can be described thus: inhibition of purified Photinus pyralis luciferase – biochemical, luminescence, purified enzyme, 2006 set, primary screen (AID 1141).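 Further: cell-free assay with purified firefly luciferase at 100 ng per well in PBS; test concentration not given here.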 As to conditions: purified firefly luciferase, SteadyGlo luminescence, 30 min; higher = more signal, called active from +8 up or from −8 down.
For assay [10], the system named is Wnt5a (protein binding on small-molecule microarray). Put plainly: small molecules binding Wnt5a protein – biophysical, small-molecule microarray, 635/667 nm fluorescence, primary screen (AID 1142).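 Further: fluorescence read at 667 nm with signal to noise per printed feature.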 The following applies: 635 nm fluorescence, higher = more signal.
Assay [11] in a line: ATP-based viability of Huh7 replicon cells – cell-based, CellTiter-Glo luminescence, basal, 48 h, cytotoxicity control for HCV replication inhibitor project, primary screen (AID 1143).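 Further: Huh7 hepatoma cells carrying a hepatitis C replication reporter with no stimulus; test concentration not given here.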 As to conditions: higher = more signal, called active from +8 up or from −8 down. (In general: A replicon is a self-replicating genome or part of one, used to study replication in cells.)
The nature of assay [12]: Pseudomonas biofilm growth suppression – PAO1 strain, BacTiter-Glo luminescence, LB-PBS, primary screen (AID 1144). As to conditions: P. aeruginosa PAO1 biofilm, 12 h, higher = more signal.
Assay [13] can be described thus: basal CRE-LacZ reporter activity in PC12 – cell-based, unstimulated, primary screen (AID 1145). The following applies: no forskolin, luminescence, 4.5 h, higher = more signal, called active from +8 up or from −8 down.
Assay [14] is described as follows: forskolin-driven CRE-LacZ activity in PC12 – cell-based, CRE-LacZ reporter, forskolin-stimulated, primary screen (AID 1146).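 Further: PC12 cells with 6xCRE LacZ reporter stimulated by forskolin 10 µM; beta-galactosidase reporter signal reflecting CREB driven transcription.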 The following applies: luminescence, 4.5 h, higher = more signal, called active from +8 up or from −8 down.
Assay [15] deals with Streptavidin (Streptomyces avidinii) (UniProt P22629). Put plainly: compounds binding control protein streptavidin – biophysical, small-molecule microarray, 635/667 nm fluorescence, artefact control for SMM compound annotation, primary screen (AID 1147).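 Further: signal reflects streptavidin binding to arrayed compounds as a control protein.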 As to conditions: higher = more signal.
Assay [16] is described as follows: probe aInhba binding on compound microarray – biochemical, small-molecule microarray, 635/667 nm fluorescence, primary screen (AID 1148).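 Further: score merges 667nm spot fluorescence with signal-to-noise for antibody binding to printed compounds.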 As to conditions: higher = more signal.
The target of assay [17] is Torsin-1A (Homo sapiens) (UniProt O14656). The assay can be described thus: TOR1A wild-type binding on microarray – cell lysate, small-molecule microarray, lysate, 635/667 nm, primary screen (AID 1149). The following applies: COS7 hTOR1A-WT lysate, 635 nm fluorescence, higher = more signal.
Assay [18] shares this target. The assay can be described thus: torsin A mutant lysate binding on microarrays – cell lysate, small-molecule microarray, COS7 lysate, 635/667 nm fluorescence, primary screen (AID 1150).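 Further: score pools 667 nm emission and signal to noise measuring lysate protein binding.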 As to conditions: COS7 hTOR1A mutant lysate, 635 nm fluorescence, higher = more signal.
The subject of assay [19] is Sonic hedgehog protein (Shh). The assay can be described thus: Sonic hedgehog microarray binding compounds – biochemical, small-molecule microarray, 635/667 nm fluorescence, primary screen (AID 1151).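 Further: Shh protein binding to compounds spotted on small-molecule microarray slides; score combines spot fluorescence intensity with signal-to-noise across triplicate slides.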 The following applies: 635 nm fluorescence, higher = more signal.

Sequence of Luciferin 4-monooxygenase (Photinus pyralis) (P08659 whole entry, looked up): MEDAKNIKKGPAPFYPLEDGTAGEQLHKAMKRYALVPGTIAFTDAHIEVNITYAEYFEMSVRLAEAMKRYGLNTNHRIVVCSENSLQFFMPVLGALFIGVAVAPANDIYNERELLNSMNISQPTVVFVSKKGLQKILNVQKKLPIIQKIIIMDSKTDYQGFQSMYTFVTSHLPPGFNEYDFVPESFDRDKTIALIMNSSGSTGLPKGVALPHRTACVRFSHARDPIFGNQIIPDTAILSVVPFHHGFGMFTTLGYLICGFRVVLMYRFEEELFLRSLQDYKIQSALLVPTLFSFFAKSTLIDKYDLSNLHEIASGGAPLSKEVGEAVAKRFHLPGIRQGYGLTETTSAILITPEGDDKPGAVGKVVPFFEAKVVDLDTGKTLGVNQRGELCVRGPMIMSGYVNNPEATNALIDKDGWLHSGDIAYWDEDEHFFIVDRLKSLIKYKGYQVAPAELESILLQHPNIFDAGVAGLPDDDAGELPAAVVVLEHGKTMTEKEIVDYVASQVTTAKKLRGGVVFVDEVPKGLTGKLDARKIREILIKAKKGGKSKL
Sequence of Fibroblast growth factor 2 (Homo sapiens) (P09038 whole entry, looked up): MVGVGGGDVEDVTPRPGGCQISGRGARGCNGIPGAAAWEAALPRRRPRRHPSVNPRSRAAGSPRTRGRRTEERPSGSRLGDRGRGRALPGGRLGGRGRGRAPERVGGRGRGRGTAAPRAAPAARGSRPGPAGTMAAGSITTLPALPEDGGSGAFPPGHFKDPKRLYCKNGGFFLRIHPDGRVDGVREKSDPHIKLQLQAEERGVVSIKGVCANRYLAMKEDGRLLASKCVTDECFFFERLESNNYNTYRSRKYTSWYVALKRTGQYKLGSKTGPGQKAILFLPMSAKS
Sequence of Torsin-1A (Homo sapiens) (O14656 whole entry, looked up): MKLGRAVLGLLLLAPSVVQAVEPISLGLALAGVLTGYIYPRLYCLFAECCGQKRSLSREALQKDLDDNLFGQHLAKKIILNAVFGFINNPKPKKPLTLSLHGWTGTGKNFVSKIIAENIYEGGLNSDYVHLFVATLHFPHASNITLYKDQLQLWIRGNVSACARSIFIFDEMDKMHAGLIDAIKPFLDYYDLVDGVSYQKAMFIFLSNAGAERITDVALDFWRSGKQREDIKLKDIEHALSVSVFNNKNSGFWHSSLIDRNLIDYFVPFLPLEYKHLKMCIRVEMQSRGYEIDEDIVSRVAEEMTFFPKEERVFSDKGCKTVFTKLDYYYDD
Sequence of Focal adhesion kinase 1 (Homo sapiens) (Q05397 whole entry, looked up): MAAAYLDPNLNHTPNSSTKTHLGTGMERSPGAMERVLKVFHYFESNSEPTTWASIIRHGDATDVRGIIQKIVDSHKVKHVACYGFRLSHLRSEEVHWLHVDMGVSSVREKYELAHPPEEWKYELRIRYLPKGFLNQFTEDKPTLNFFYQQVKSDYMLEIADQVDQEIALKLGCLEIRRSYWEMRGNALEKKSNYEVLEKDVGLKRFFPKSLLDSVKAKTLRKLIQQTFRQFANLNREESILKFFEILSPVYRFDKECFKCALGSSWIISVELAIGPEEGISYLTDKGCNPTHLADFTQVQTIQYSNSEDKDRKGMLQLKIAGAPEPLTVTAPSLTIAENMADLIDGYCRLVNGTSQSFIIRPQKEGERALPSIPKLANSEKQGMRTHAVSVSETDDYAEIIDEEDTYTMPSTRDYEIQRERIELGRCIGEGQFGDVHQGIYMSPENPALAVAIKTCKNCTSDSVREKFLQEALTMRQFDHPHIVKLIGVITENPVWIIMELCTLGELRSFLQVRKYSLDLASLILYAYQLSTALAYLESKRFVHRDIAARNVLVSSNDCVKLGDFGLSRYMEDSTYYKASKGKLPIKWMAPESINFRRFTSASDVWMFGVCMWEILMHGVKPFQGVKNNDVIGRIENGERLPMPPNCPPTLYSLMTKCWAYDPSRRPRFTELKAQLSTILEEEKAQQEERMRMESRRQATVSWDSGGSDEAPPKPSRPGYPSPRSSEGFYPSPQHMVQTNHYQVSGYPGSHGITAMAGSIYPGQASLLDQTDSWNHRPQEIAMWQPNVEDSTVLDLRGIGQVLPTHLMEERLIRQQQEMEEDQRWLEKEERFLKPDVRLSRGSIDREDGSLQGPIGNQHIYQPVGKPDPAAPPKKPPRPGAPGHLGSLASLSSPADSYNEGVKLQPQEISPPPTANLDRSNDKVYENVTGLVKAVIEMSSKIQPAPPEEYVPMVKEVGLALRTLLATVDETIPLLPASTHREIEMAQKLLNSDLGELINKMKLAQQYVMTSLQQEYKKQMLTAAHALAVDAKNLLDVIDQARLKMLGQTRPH
Sequence of Follistatin (Homo sapiens) (P19883 whole entry, looked up): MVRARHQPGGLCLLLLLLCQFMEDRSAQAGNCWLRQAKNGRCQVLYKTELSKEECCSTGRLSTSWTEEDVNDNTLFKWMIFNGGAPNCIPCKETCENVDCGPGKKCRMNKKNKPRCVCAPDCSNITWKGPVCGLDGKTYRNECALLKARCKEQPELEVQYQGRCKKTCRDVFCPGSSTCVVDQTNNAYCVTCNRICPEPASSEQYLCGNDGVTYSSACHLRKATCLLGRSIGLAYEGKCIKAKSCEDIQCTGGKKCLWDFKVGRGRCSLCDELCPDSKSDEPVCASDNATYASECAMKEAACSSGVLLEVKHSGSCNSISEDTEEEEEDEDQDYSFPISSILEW
Sequence of Streptavidin (Streptomyces avidinii) (P22629 whole entry, looked up): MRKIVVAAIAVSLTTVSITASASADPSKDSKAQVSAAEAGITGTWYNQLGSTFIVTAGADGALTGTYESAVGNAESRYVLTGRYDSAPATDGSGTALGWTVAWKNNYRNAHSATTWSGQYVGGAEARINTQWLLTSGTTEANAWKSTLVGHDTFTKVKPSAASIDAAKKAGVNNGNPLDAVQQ

Turning to `CC(C)C(O)C1C=CC2C(=O)N(c3ccccc3)C(=O)C2N1Nc1ccc(C#N)cc1` (stereo not given), the composite z-score in [1] was determined as 1.68; in assay [2], 1.14; in [3] it was 0.0162; in assay [4], 1.01; in assay [5], 0.97; in [6], 0.598. Also, the composite z-score was -0.265 in the assay on Lefty1; 1.12 in assay [8]; 0.612 in assay [10]; 0.761 in assay [15]; 0.388 in assay [16]; -0.0618 with Torsin-1A (Homo sapiens) [17]. Also, the values for the composite z-score (with Torsin-1A (Homo sapiens) [18]; in [19]) were 0.719 and 0.0011, respectively. The z-score is 0.192 in assay [7]; -0.555 (inactive) in assay [9]; 0.388 (inactive) in [11]; -0.783 (inactive) in [12]; 0.629 (inactive) in assay [13]; 0.813 (inactive) in assay [14].
On to `Cc1cc(C)c(C(O)C2C=CC3C(=O)N(c4ccccc4)C(=O)C3N2Nc2ccc(C#N)cc2)c(C)c1` (stereo not given), for which the composite z-score in [1] was determined as 1.21; in assay [2], 1.23; in assay [3] it was 0.388; in [4] it was 0.912; in assay [5] it was 0.509; in assay [6] it was 0.312. Moreover, the composite z-score with Lefty1 stood at 0.302; in assay [8], 1.03; in assay [10], 0.461; in [15] it was 2; in [16], 0.427; with Torsin-1A (Homo sapiens) [17] it was 0.221. The composite z-score is 1.51 with Torsin-1A (Homo sapiens) [18] and -0.438 in assay [19]. The z-score in assay [7] was -0.613; in [9], -0.75 (inactive); in assay [11], 0.287 (inactive); in assay [12], -1.36 (inactive); in assay [13] it was 0.246 (inactive); in assay [14], 1.19 (inactive).
Regarding `COCCOC(=O)N1C(=O)[C@@]2(c3cc(C#CCC(C(=O)OC)C(=O)OC)ccc31)[C@H](c1ccccc1OCCO)N1[C@H](c3ccccc3)[C@H](c3ccccc3)OC(=O)[C@H]1[C@@H]2C(N)=O`, the composite z-score was 2.79 in assay [1]; 1.19 in assay [2]; -0.418 in [3]; 0.942 in assay [4]; 1.08 in assay [5]; 1.29 in assay [6]. Also, the composite z-score in the assay with Lefty1 stood at 0.714; in [8], 1.1; in assay [10], 0.53; in assay [15], 0.0558; in assay [16], 0.137; in the assay with Torsin-1A (Homo sapiens) [17], 0.402. Further, the values for the composite z-score (with Torsin-1A (Homo sapiens) [18]; in assay [19]) were 0.689 and 1.52, respectively. The z-score in [7] is 0.833; in assay [9], -0.834 (inactive); in [11], -3.11 (inactive); in [12], 0.451 (inactive); in [13], 1.16 (inactive); in assay [14] it was 2.17 (inactive).
Consider `NC(=O)NCC#Cc1ccc2c(c1)[C@]1(C(=O)N2)[C@H](C(=O)N2CCCCCCC2)[C@H]2C(=O)O[C@H](c3ccccc3)[C@H](c3ccccc3)N2[C@@H]1c1ccc(OCCO)cc1`, for which the composite z-score is -0.132 in [1]; 1.14 in [2]; 0.773 in [3]; 0.909 in [4]; 1.47 in assay [5]; 0.649 in assay [6]. Moreover, the composite z-score in the assay with Lefty1 amounted to 1.25; in assay [8] it was 1.36; in assay [10] it was 0.683; in assay [15], 2.11; in [16] it was 0.563; with Torsin-1A (Homo sapiens) [17] it was 0.92. The composite z-score with Torsin-1A (Homo sapiens) [18] turned out to be 0.304; in assay [19], 0.679. The z-score in assay [7] was -1.62; in [9], -0.551 (inactive); in [11], -0.416 (inactive); in assay [12], -0.0789 (inactive); in [13] it was 0.619 (inactive); in assay [14], 0.0646 (inactive).
